Experiment in all cases: NCI-60 one-dose screen, 48 h (100 = growth as untreated, 0 = no growth, -100 = all killed)
What all share (details): 10 µM

For assay [1], the system named is T-47D breast.
The subject of assay [2] is BT-549 breast.
Assay [3] has as its system MDA-MB-435 melanoma.
The subject of assay [4] is SW-620 colon.
Assay [5] relates to MCF7 breast.
The test system of assay [6] is HCT-116 colon.
Assay [7] deals with HCC-2998 colon.
The subject of assay [8] is KM12 colon.

About 83,000 compounds went through this panel and 20% of them were active in at least one assay; those are over-represented in the sample as a whole.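 Interpretation: 100, growth as untreated; towards 0, rising growth inhibition; 0, no net growth; 0 to -100, cell death. Compounds scoring below 10 were considered active.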 Values without a mark were called inactive. Activity calls are given as the source filed them.

This passage reports growth results from PubChem BioAssay (NCI).

Take `COc1ccc(/C=C2\CCCC3C2=Nc2ccccc2NC3c2ccc(OC)cc2)cc1` (stereo not drawn): the growth in assay [1] was 101%; in assay [2], 79.6%; in assay [3], 13.8%; in assay [4], 72.2%; in assay [5], 56.1%; in assay [6] it was 38.1%. The growth in assay [7] is 104%; in assay [8], 27.5%.
As for `O=C1/C(=C/c2ccc([N+](=O)[O-])s2)Oc2cc(Cl)ccc21`, the growth was 11.2% in assay [1]; -55% (active) in assay [2]; -25.7% (active) in assay [3]; -40.9% (active) in assay [4]; 4.42% (active) in assay [5]; -17.8% (active) in assay [6]. Also, the values for the growth in assay [7] and in assay [8] were 2.91% (active) and -28.4% (active), respectively.
For `COc1ccc(Nc2cnc3cc(NS(=O)(=O)c4ccc(C)cc4)ccc3n2)cc1`, the growth is 94.4% in assay [1]; 98.1% in assay [2]; 4.57% (active) in assay [3]; 59.9% in assay [4]; 61.6% in assay [5]; 79.6% in assay [6]. For the same compound, the values for the growth in assay [7] and in assay [8] were 93.6% and 71.3%, respectively.
`CN(C)CCOc1ccc(-c2nc3sccn3c2-c2ccnc(S(C)(=O)=O)n2)cc1`: the growth in assay [1] was 110%; in assay [2] it was 118%; in assay [3], 107%; in assay [4], 104%; in assay [5], 90.2%; in assay [6], 98.1%. Also, the growth in assay [7] was 111%; in assay [8], 113%.
In the case of `COc1ccc(-c2nn(-c3cccc(Cl)c3)cc2/C=C2\NC(=S)N(c3ccc(Cl)cc3)C2=O)cc1`, the growth in assay [1] was 11.9%; in assay [2] it was -13% (active); in assay [3] it was 7.26% (active); in assay [4], 40.8%; in assay [5] it was 19.3%; in assay [6] it was 0.814% (active). Moreover, the growth was 23.2% in assay [7] and 26.6% in assay [8].
With `Cc1c(O)c(=O)ccn1C1CCC(CC2CCC(n3ccc(=O)c(O)c3C)CC2)CC1` (stereo not drawn), the growth was 32.3% in assay [1]; 31.5% in assay [2]; 33.3% in assay [3]; 43.1% in assay [4]; 15.9% in assay [5]; 28.4% in assay [6]. Moreover, the growth in assay [7] was 55.6%; in assay [8] it was 46.5%.
For the compound `Cc1ccc(S(=O)(=O)N/N=C2\CCCc3ccccc32)cc1`, the growth in assay [1] was 94%; in assay [2], 115%; in assay [3], 101%; in assay [4], 101%; in assay [5], 92.1%; in assay [6], 114%. In addition, the growth in assay [7] is 108%; in assay [8] it was 111%.
Regarding `OC(CCN1CCCC1)(c1ccccc1)C1CCCCC1` (stereo not drawn), the growth in assay [1] is 102%; in assay [2], 106%; in assay [3] it was 101%; in assay [4], 105%; in assay [5], 101%; in assay [6], 104%. Also, the results for the growth in assay [7] and in assay [8] were 105% and 101%, respectively.
With `CCCCC/C=C/C/C=C/CCCCCCCC1=NC(C)(C)CN1C(C)C`, the growth in assay [1] was 16.5%; in assay [2], 77.8%; in assay [3], 15.9%; in assay [4], -70.3% (active); in assay [5], -16.4% (active); in assay [6] it was -36.8% (active). Also, the growth is -9.05% (active) in assay [7] and -92% (active) in assay [8].
As to `Cc1c2c[n+](C(C)C)ccc2c(C)c2c1[nH]c1ccccc12`, the growth was -13.7% (active) in assay [1]; 2.83% (active) in assay [2]; 15.9% in assay [3]; 22% in assay [4]; 3.87% (active) in assay [5]; 20.1% in assay [6]. Further, the results for the growth in assay [7] and in assay [8] were 18.8% and 8.68% (active), respectively.
Consider `CS(=O)(=O)c1nccc(-c2c(-c3cccc(OCCN4CCOCC4)c3)nc3sccn23)n1`, for which the growth is 81% in assay [1]; 108% in assay [2]; 98.4% in assay [3]; 97.7% in assay [4]; 69.3% in assay [5]; 78.4% in assay [6]. Moreover, the growth in assay [7] was 101%; in assay [8], 96.6%.
As for `COc1cc(-c2ccc[nH]2)[nH]c1/C=C1\N=C(C)C(C(=O)NC(C)C)=C1C`, the growth was 34% in assay [1]; 43.8% in assay [2]; 14.9% in assay [3]; 7.72% (active) in assay [4]; 7.83% (active) in assay [5]; 4.6% (active) in assay [6]. In addition, the growth was 21.2% in assay [7] and 19.3% in assay [8].
On to `COc1cc2nc(SCC(=O)Nc3cc(OC)c(OC)c(OC)c3)n(Cc3ccccc3)c(=O)c2cc1OC`, for which the growth is 73.5% in assay [1]; 14% in assay [2]; 76.2% in assay [3]; 91% in assay [4]; 82.6% in assay [5]; 52.1% in assay [6]. For the same compound, the growth in assay [7] was 77.2%; in assay [8], 77.8%.
As for `CC[C@H]1OC(=O)[C@H](C)[C@@H](O[C@H]2C[C@@](C)(OC)[C@@H](O)[C@H](C)O2)[C@H](C)[C@@H](O[C@@H]2O[C@H](C)C[C@H](N(C)C)[C@H]2O)[C@](C)(OC)C/C(C)=C2/O[C@@]1(C)C=C2C`, the growth in assay [1] is 41.8%; in assay [2] it was 78.7%; in assay [3], -83.4% (active); in assay [4], -100% (active); in assay [5] it was -8.4% (active); in assay [6], 4.59% (active). The growth in assay [7] is -85.8% (active); in assay [8] it was 18.2%.
In the case of `CNC(=O)c1c(I)c(NC(C)=O)c(I)c(C(=O)O)c1I`, the growth was 117% in assay [1]; 113% in assay [2]; 103% in assay [3]; 102% in assay [4]; 108% in assay [5]; 121% in assay [6]. Also, the growth is 106% in assay [7] and 109% in assay [8].
Regarding `CC(=O)Nc1cc2c(cc1Cl)Cc1cc(Cl)ccc1-2`, the growth is 29.2% in assay [1]; 99.2% in assay [2]; 98.4% in assay [3]; 97.5% in assay [4]; 40.1% in assay [5]; 99.3% in assay [6]. In addition, the growth is 65.6% in assay [7] and 87.4% in assay [8].
